# Screen size: about 310,000 compounds; about 14,000 (4.5%) showed an effect of 50% or more. The effect is printed as a negative number. The list comes from a sample in which strong results are over-represented; it also holds similar structures and randomly drawn compounds.
# Molecular target: human ether-à-go-go-related gene (hERG) potassium channel (human, UniProt Q12809)
# Assay: primary screen, population patch clamp on CHO cells stably expressing hERG; higher = less effect of the substance
# 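Further: peak tail current of the secondary pulse compared with the same well before compound.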
# human ether-à-go-go-related gene (hERG) potassium channel, sequence (Q12809 whole entry, looked up): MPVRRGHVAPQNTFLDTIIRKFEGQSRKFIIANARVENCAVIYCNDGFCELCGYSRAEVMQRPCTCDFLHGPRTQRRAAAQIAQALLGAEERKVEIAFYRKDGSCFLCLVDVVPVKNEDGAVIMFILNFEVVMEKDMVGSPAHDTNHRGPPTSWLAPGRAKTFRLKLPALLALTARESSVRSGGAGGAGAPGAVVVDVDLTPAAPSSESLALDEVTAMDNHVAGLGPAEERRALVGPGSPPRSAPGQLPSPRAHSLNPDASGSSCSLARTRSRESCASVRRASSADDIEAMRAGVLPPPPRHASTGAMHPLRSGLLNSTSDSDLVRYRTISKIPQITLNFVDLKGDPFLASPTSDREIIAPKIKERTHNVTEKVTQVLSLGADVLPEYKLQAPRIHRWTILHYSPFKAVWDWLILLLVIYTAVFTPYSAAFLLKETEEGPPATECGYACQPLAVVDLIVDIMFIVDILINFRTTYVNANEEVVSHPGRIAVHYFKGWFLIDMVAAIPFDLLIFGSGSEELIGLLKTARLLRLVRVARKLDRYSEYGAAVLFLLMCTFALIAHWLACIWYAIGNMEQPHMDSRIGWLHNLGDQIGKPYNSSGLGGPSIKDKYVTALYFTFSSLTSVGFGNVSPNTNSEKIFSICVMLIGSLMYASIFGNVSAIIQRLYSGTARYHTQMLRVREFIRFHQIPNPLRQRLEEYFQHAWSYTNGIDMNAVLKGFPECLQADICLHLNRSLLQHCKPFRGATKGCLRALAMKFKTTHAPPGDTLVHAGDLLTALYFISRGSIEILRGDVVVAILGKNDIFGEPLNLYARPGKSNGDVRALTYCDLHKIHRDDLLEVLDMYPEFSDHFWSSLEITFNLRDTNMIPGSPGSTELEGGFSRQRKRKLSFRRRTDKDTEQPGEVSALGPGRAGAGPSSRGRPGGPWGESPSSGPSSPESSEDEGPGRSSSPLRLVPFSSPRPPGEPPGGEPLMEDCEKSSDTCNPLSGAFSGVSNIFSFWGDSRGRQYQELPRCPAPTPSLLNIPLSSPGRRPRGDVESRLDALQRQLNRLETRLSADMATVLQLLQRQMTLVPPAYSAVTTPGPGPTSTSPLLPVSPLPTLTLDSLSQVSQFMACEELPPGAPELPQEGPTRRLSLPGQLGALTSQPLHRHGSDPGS
row,SMILES,"hERG current change (%, negative = inhibition) at 10uM [%]"
1,Cl.c1ccc(SCCN2CCN(c3ccccc3)CC2)cc1,-10.9
2,CSCCC(NC(=O)COc1ccccc1)C(=O)Nc1ccc(C)cc1 (centres unmarked),-3.07
3,COc1cccc(CNC(=O)C2Cc3ccccc3CN2C(C)=O)c1 (centres unmarked),2.81
4,O=C(Nc1ccccc1)C(Cc1cccs1)c1nn[nH]n1 (centres unmarked),-0.965
5,CC(Sc1nnc(CN2CCCC2)n1Cc1ccccc1)C(=O)Nc1ccc(F)cc1 (centres unmarked),-61.4
6,COCCCn1c(SCC(=O)Nc2nnc(C)s2)nnc1-c1ccoc1C,4.33
7,COC(=O)C1=C2c3[nH]c4ccccc4c3CCN2C(=O)CC1,-23.1
8,COc1ccccc1N1CCN(CCN2C(=O)CC(=C3c4ccccc4-c4ccccc43)C2=O)CC1.Cl,0.408
9,O=[N+]([O-])c1cccc(S(=O)(=O)Nc2ccc(S(=O)(=O)NCC3CCCO3)cc2)c1 (centres unmarked),-0.96
10,O=C(CCC1=NS(=O)(=O)c2ccccc2N1)NC1CCCCCCC1,2.57
11,Cc1cc(C(F)(F)F)nn1C(=O)c1cccnc1Cl,-5.15
12,NC(=O)[C@@H]1CCCN1Cc1nc(Cc2ccccc2Cl)no1,14.5
13,COc1cccc(C(=O)NC2CCN(CC(=O)Nc3ccccc3Cl)CC2)c1,-55.4
14,CCCNS(=O)(=O)c1cccc2cccnc12,-6.32
15,COc1ccc(-c2c(NC(=O)c3ccco3)oc3ccc(Cl)cc3c2=O)cc1,19.7
16,COc1ccc(S(=O)(=O)N2CCN(C(=O)NC3CCCCC3)CC2)cc1OC,-17.7
17,Cc1cc(N2CCN(C)CC2)nc2ccc(NC(=S)N3CCC4(CC3)OCCO4)cc12,-34
18,Cc1nnc(SC(C)C(=O)Nc2ccc(Cl)cn2)n1Cc1ccccc1 (centres unmarked),-17.3
19,O=S(=O)(NCC(c1ccccc1)N1CCNCC1)c1ccc(Cl)cc1 (centres unmarked),-28.6
20,COc1ccc(CNCCc2ccc([N+](=O)[O-])cc2)c(OC)c1OC.O=C(O)C(=O)O,-68.9
21,COc1ccc(N2CCN(c3nc4cc(C)ccc4cc3C=O)CC2)cc1,16.6
22,O=C(CCN1CCN(CCO)CC1)Nc1ccc(Br)cc1,1.76
23,CCCCNC(=O)CSc1nc2cc3c(cc2c(=O)n1Cc1ccco1)OCO3,-10.8
24,CCCN1C2CCCC1CC(NC(=O)c1ccc(Br)cc1)C2 (centres unmarked),-66.3
25,Cc1cccc(Cn2c(N3CCN(C)CC3)nc3c2c(=O)n(C)c(=O)n3C)c1,-49
26,O=C(CCc1c[nH]c2ccccc12)OCc1ccc(Br)cc1,10.2
27,CCOC(=O)N1CCN(C(=O)c2cn(C)c3ccc(S(=O)(=O)N(C)C4CCCCC4)cc3c2=O)CC1,-29.4

row,SMILES,"hERG current change (%, negative = inhibition) at 10uM [%]"
1,Cc1cc(-c2ccccc2)cc(C)[n+]1Cc1ccccc1.[O-][Cl+3]([O-])([O-])[O-],5.38
2,CCN(CC)S(=O)(=O)c1ccc(C(=O)NCCc2ccccn2)cc1,10.8
3,CCN(c1cccc(C)c1)S(=O)(=O)c1cnc[nH]1,9.23
4,COc1ccc(/C=C/C(=O)c2ccc[nH]2)c(OC)c1OC,-4.89
5,Cc1ccccc1-c1cc(C(=O)NCc2cccs2)nn1CC1CC(c2cccc([N+](=O)[O-])c2)=NO1 (centres unmarked),4.08
6,CCOCCCNC(=O)C(NC(=O)c1ccccn1)c1ccc(C)cc1 (centres unmarked),-0.00042
7,CC(C)=N/N=C(\c1cccc([N+](=O)[O-])c1)C12CN3CN(CN(C3)C1)C2,7.66
8,COc1nc(N)c(S(=O)(=O)c2ccccc2)cc1C#N,-19
9,O=C(c1ccc(Cl)c(S(=O)(=O)N2CCCC2)c1)N1CCN(c2ccccn2)CC1,-31.3
10,Cc1cc(C)nc(NS(=O)(=O)c2ccc(N/C=C/C(=O)c3ccc(Cl)c(Cl)c3)cc2)n1,25.6
11,COc1ccc(/C=C(\NC(=O)/C=C/c2ccco2)C(=O)NCCc2nc3ccccc3[nH]2)cc1,-56.6
12,COc1ccc(C(CNC(=O)C(CCSC)NC(=O)c2ccccc2Cl)N2CCOCC2)cc1 (centres unmarked),-8.2
13,N#CC1(NC(=O)CN2C(=O)NC(c3ccccc3)(c3ccccc3)C2=O)CCCC1,-55
14,Cc1cc(N2CCN(C)CC2)nc2ccc(NC(=O)CCC3CCCC3)cc12,-74.6
15,COc1ccc(CN2CCCC(C(=O)c3cccc(OC(C)C)c3)C2)cc1Cn1cccn1 (centres unmarked),-69.9
16,CCCc1[nH]n(-c2ccc([N+](=O)[O-])cc2)c(=O)c1C=NCCc1ccc(OC)c(OC)c1,-19.4
17,O=C(CN(Cc1ccccc1)C(=O)c1ccc2c(c1)OCCO2)NCc1ccc2c(c1)OCO2,-59
18,CCCCN1C2CCCC1CC(NC(=O)c1cccc(Cl)c1)C2 (centres unmarked),-75.5
19,CCN(CC)c1ccc(/C=N/OCC(=O)Nc2cccc(C)c2)cc1,-2.16
20,NC(=O)c1cc(C(N)=O)nc(Cl)n1,16.1
21,COc1cc2cc(CN(CCc3cccc(C)c3)C(=S)NCCCN(C)C)c(=O)[nH]c2cc1OC,-1.74
22,CC(C)(C)c1ccc(C(=O)NCCCN2CCN(CCCNC(=O)c3ccc(C(C)(C)C)cc3)CC2)cc1,-63.6
23,CCC(=O)NNc1ncnc2ccccc12,9.38
24,O=C(Cc1ccccc1)N1CCN(C2CCCC2)CC1,0.401
25,CNC(=O)c1ccccc1Nc1ccc(SC(F)F)cc1,-1.62
26,CCOC(=O)c1ccccc1NC(=O)COC(=O)CCC(=O)c1ccccc1,16.3
